PubChem BioAssay AID2716 (Broad Institute, 2010)
Out of some 320,000 compounds screened, about 3,300 (1%) were called active.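 The calls were made as follows: active = every valid replicate shows activation above 250% relative to neutral control wells; inactive = the rest, any valid replicate at or below 250%.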 The full list was thinned out, with actives kept by preference.

test: yeast Mot1-301 growth rescue at high temperature, primary screen, SUMOylation pathway inhibitor project, S. cerevisiae, ATP luminescence, 38.5C (AID 2716);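 also: OY570 slx delta 5 strain wells were the positive control but not used for scaling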; conditions: S. cerevisiae Mot1-301 growth rescue, at 18.8 µM, hits give high values, percent above DMSO median, 100 means doubled

Structure (SMILES)	growth rescue
O=C(NNC(=O)c1ccc(-n2cncn2)c([N+](=O)[O-])c1)c1ccccc1	126% (inactive)
COc1cccc(OC)c1C(=O)Nc1ccc2c(c1)n(C)c(=O)n2C	676% (active)
COc1ccc(/C(C)=N/NC(=O)CCC(=O)Nc2ccc(Cl)cc2Cl)c(OC)c1	28.5% (inactive)
COc1cc(C2C(C#N)=C(N)Oc3n[nH]c(-c4ccccn4)c32)cc(OC)c1OC (centres undefined)	-11.1% (inactive)
Cc1nc(SCC(=O)NC2CCCC2)[nH]c(=O)c1C	4.8% (inactive)
O=C1CC2(CCCCC2)Oc2ccc(OCC(=O)N3CCOCC3)cc21	-29.5% (inactive)
Cc1ccc(/C=N/NC(=O)c2sccc2OCc2ccc(F)cc2)cc1	17.9% (inactive)
COc1ccc(NC(=O)COC(=O)Cn2c(C)nc3ccccc32)cc1OC	-5.7% (inactive)
NC(=O)c1nnsc1-c1ccc(-c2snnc2C(N)=O)cc1	18.5% (inactive)
CCCCCc1c(C)nc(N2CCN(Cc3ccc4c(c3)OCO4)CC2)[nH]c1=O	-20.3% (inactive)
O=C(CP(=O)(c1ccccc1)c1ccccc1)N1CCOCC1	634% (active)
O=C(Cc1ccc(-c2ccccc2)cc1)NC(c1ccccc1)c1ccccc1	-3.02% (inactive)
Cc1ccc(C)c(OCCC(=O)OCC(=O)c2ccc3c(c2)NC(=O)CO3)c1	0.132% (inactive)
Cc1sc2ncnc(Sc3nc4ccccc4s3)c2c1C	512% (active)
COc1cc(OC)cc(C(=O)NCCCn2ccnc2)c1	0.871% (inactive)
COc1cc(/C=N/O)cc(Br)c1OS(=O)(=O)c1ccc(C)cc1	13.1% (inactive)
Cc1cccc(-[n+]2c(-c3cccc(Br)c3)[nH]c3nc4ccccc4nc32)c1	655% (active)
CCCc1cc(=S)n2c([nH]c3ccccc32)c1C#N	490% (active)
CCN(CCn1cccn1)C(=O)CC1C(=O)NCCN1Cc1cccc(OC)c1OC (centres undefined)	-10.6% (inactive)
COc1ccc(C(=O)NCC2CCCN2S(=O)(=O)c2cccs2)cc1OC (centres undefined)	134% (inactive)
COc1ccc(F)cc1S(=O)(=O)NCC(c1ccc2c(c1)OCO2)N1CCN(C)CC1 (centres undefined)	72.2% (inactive)
CCCCN(C(=O)COc1ccc(NC(C)=O)cc1)C1CCS(=O)(=O)C1 (centres undefined)	0.599% (inactive)

Structure (SMILES)	growth rescue
COc1cc(Cl)c(C)cc1NC(=O)CSc1nnc(CN2CCCC2)o1	50.1% (inactive)
COc1cc(C(=O)OCC(=O)NC(C)CCc2ccccc2)cc(OC)c1OC (centres undefined)	788% (active)
CN(NC(=O)c1ccccc1F)c1nc(C(F)(F)F)nc2ccccc12	658% (active)
CCOc1ccc(/C=N/Nc2nncc(-c3ccccc3)n2)cc1OC	999% (active)
COc1ccc(CCNC(=O)C(=O)NCC2OCCN2S(=O)(=O)c2ccc(OC)c(C)c2)cc1 (centres undefined)	0.71% (inactive)
COc1cc(/C(=C/c2ccccc2)c2ccccc2)c2c(c1)oc1ccccc12	1.69% (inactive)
CCN(CC)c1ccc(NC(=O)C2CCC(CNc3c(N4CCCC4)c(=O)c3=O)CC2)c(C)c1 (centres undefined)	6.64% (inactive)
CSCCC(NC(=O)c1ccccc1)C(=O)N1CCCCCCC1 (centres undefined)	-4.42% (inactive)
O=C(COc1ccc2c3c(c(=O)oc2c1)CCC3)NC1CCCCC1	5.16% (inactive)
CNS(=O)(=O)c1cnccc1N1CCN(c2cccc(C)c2)CC1	-3.12% (inactive)
Cc1cc(C(=O)NNC(=O)c2ccccc2O)c(C)o1	-0.00731% (inactive)
Cc1cc(C)nc(N/N=C/c2ccc([N+](=O)[O-])o2)n1	-7.8% (inactive)
CC(CN1CCCCC1)c1ccccc1 (centres undefined)	7.87% (inactive)
Cc1cc(C)c(OCC(=O)N/N=C/c2ccco2)c(C)c1	568% (active)
CCCCn1c(N)c(N(CC(C)C)C(=O)c2cccc(S(=O)(=O)N3CCN(C(C)=O)CC3)c2)c(=O)[nH]c1=O	-9.04% (inactive)
COc1ccc(OC)c(CNC(=O)c2cc(=O)[nH]c3ccc(S(=O)(=O)N4CCCC4)cc23)c1	46.7% (inactive)
Cc1cc(C(F)(F)F)n2ncc(-c3ccccc3)c2n1	4.42% (inactive)
CCOc1cnc(-c2c(-c3ccccc3Cl)noc2C)o1	675% (active)
Cc1ccc(OCC(=O)Oc2ccccc2[N+](=O)[O-])cc1	330% (active)
Fc1ccc2cnc(-c3ccccc3)cc2c1	110% (inactive)
CCc1cc(C(=O)Nc2nnc(C3CC3)s2)sc1C	-5.84% (inactive)
Cc1ccc(CC2CC(=O)N(c3cc(C)ccc3C)C2=O)cc1 (centres undefined)	-12% (inactive)

Structure (SMILES)	growth rescue
COc1ccccc1CNC(=O)COC(=O)CNS(=O)(=O)c1ccc(NC(C)=O)cc1	-0.994% (inactive)
O=C(NCCCN1CCOCC1)c1cn(-c2ccccc2)nc1-c1ccc(F)cc1	-27.9% (inactive)
CC1(C)Cc2c(sc(NC(=O)C(=O)NCC3CCCO3)c2C(=O)O)CO1 (centres undefined)	-46.3% (inactive)
Nc1cc(N)nc(SCc2cccc(F)c2)n1	35.9% (inactive)
O=C(COc1ccccc1[N+](=O)[O-])N/N=C/c1ccc[nH]1	-23.4% (inactive)
O=C(NCc1ccco1)C(c1ccncc1)N(C(=O)Cn1nnc2ccccc21)c1ccccc1 (centres undefined)	5.81% (inactive)
COc1ccc(OC)c(-n2cc3c(=O)n(C)c(=O)n(C)c3c2)c1	2.1% (inactive)
Cc1nccn1CCC1CCCCN1C(=O)CCc1nnc(-c2ccsc2)o1 (centres undefined)	-11.6% (inactive)
COc1ccc(CCC(=O)c2ccc(OC)cc2)cc1	34.5% (inactive)
Cc1sc2nc(CSCC(=O)Nc3c(Cl)cccc3Cl)[nH]c(=O)c2c1C	2.95% (inactive)
O=C(COC(=O)c1ccccc1O)NCc1ccco1	0.0433% (inactive)
CCN(C(=O)CSc1nc(N)cc(=O)[nH]1)C1CCS(=O)(=O)C1 (centres undefined)	5.44% (inactive)
CCCC(=O)Nc1nc2ccc(NC(=O)c3c(F)c(F)c(OC)c(F)c3F)cc2s1	-0.657% (inactive)
O=C(/C=C/c1cnc2ccccc2n1)NC1CCCCCC1	26.5% (inactive)
COc1ccc(N(CC(=O)Nc2cccc3ccccc23)S(C)(=O)=O)c(OC)c1	9.81% (inactive)
O=C(O)Cc1ccc(-c2ccccc2)cc1	403% (active)
CC(CCc1ccccc1)NC(=O)COC(=O)c1ccc(F)cc1 (centres undefined)	11.7% (inactive)
COc1ccc2c(CC(=O)NNC(=O)c3ccccc3F)coc2c1	9.24% (inactive)
Cc1cc(C)cc(OCC(=O)NC(C)c2ccccc2)c1 (centres undefined)	14.1% (inactive)
Cc1ccccc1N1CCN(CC(=O)NCc2ccc(Cl)cc2)CC1	22% (inactive)
COC(=O)C1CCN(CC(N)=O)CC1	-5.03% (inactive)
CCC(CC)C(=O)Nc1ccc(S(=O)(=O)Nc2nccs2)cc1	441% (active)

Structure (SMILES)	growth rescue
O=C(NCCc1nnc2ccc(SCC(=O)N3CCOCC3)nn12)c1ccccc1	-18.2% (inactive)
O=C(/C=C/c1ccco1)NC(=S)N1CCCCC1	-4.55% (inactive)
O=C(Nc1ccc(S(=O)(=O)Nc2ncccn2)cc1)C12CC3CC(CC(C3)C1)C2	35.6% (inactive)
Nc1nc(COC(=O)CCC(=O)c2ccc(Cl)cc2)nc(Nc2ccccc2)n1	18.5% (inactive)
O=C(COc1ccc([N+](=O)[O-])cc1Cl)Nn1cnnc1	88.2% (inactive)
Nc1nc(SCc2cccc(Br)c2)n[nH]1	332% (active)
Cc1ccc(CNC(=O)COC(=O)C2CCC2)cc1	-6.16% (inactive)
Cc1cc(Br)ccc1NC(=O)c1cnc(N2CCN(c3ccccn3)CC2)c2ccccc12	1030% (active)
CCCn1nc(C(=O)NNC(=O)CCOc2ccccc2OCC)c2ccccc2c1=O	2.71% (inactive)
Cc1ccccc1OCCC(=O)Nc1c(C)n(C)n(-c2ccccc2)c1=O	-23.7% (inactive)
COC(=O)C1(S(=O)(=O)C2(C(=O)OC)CCCC2)CCCC1	-10% (inactive)
COc1ccc(N(CC(=O)Nc2cc(OC)ccc2OC)S(=O)(=O)c2c(C)noc2C)cc1	0.112% (inactive)
COCCCN1C(=O)c2ccc(C(=O)Nc3ccc(OC)cc3OC)cc2C1=O	994% (active)
COC(=O)c1cccc(N(C(=O)CNC(=O)c2cccs2)C(C(=O)NCC2CCCO2)c2ccc(OC)c(OC)c2)c1 (centres undefined)	-4.04% (inactive)
O=C(Nc1ccncc1)c1c(F)cccc1F	-9.16% (inactive)
O=C(OCCN1C(=O)c2ccccc2C1=O)[C@@H]1CC(O)CN1S(=O)(=O)c1ccccc1[N+](=O)[O-] (some centres undefined)	-16.3% (inactive)
CCOC(=O)CCCCCC(=O)Nc1ccc2c(c1)CC(=O)N([C@@H](C)CO)C[C@H](C)[C@@H](CN(C)Cc1ccccc1)O2	-3.38% (inactive)
CCOC(=O)C(NC(C)=O)C(=O)Nc1ccc(OC)cc1 (centres undefined)	5.5% (inactive)
CC(C)c1cc(C(=O)N/N=C/C(Br)=C/c2ccccc2)n[nH]1	457% (active)
COc1cccc(NC(=O)c2ccc(Cn3cc([N+](=O)[O-])cn3)o2)c1	-22.4% (inactive)
COCC1CCN(C(=O)CCc2nnc(C3(c4ccc(Cl)cc4)CCC3)o2)C1 (centres undefined)	-10.9% (inactive)
Cc1ccc(-c2cc(C(F)(F)F)n3ncc(C(=O)N4CCCCC4c4cccnc4)c3n2)cc1 (centres undefined)	-2.2% (inactive)

Structure (SMILES)	growth rescue
O=C(COc1ccccc1[N+](=O)[O-])NC1CC1	1.86% (inactive)
COc1ccc(NC(=O)Cn2c(-c3ccc(OC)cc3)cn(-c3ccc(C)cc3)c2=O)cc1	259% (inactive)
O=C(NC1CCN(C(=S)NCc2ccco2)CC1)c1ccc(F)cc1	-3% (inactive)
CC(C)(C)Oc1ccccc1Nc1nc(NCCO)nc(N2CCCC2)n1	8.32% (inactive)
O=C(CN1C(=O)/C(=C\c2ccc(C(F)(F)F)cc2)Sc2ccccc21)NCc1ccco1	963% (active)
CCOC(=O)c1cc(C(=O)Nc2ccc(S(=O)(=O)Nc3ccc(OC)cc3)cc2)nn1C	1.95% (inactive)
O=c1c2ccccc2nc(CSc2nnnn2-c2ccccc2)n1-c1ccccc1	1010% (active)
NNC(=O)CNC(c1ccccc1)c1cc(Cl)ccc1NC(=O)c1ccccc1 (centres undefined)	-0.491% (inactive)
CCC1(CC)NC(=O)N(CC(=O)OCC(=O)NC(=O)c2ccccc2)C1=O	663% (active)
Cc1ccc2c(c1)N(CC(=O)N1CCOCC1)C(=O)CO2	4.76% (inactive)
CC1=CC(=O)C=CC1(C)C(Cl)(Cl)Cl (centres undefined)	385% (active)
CSc1nc2ccc(NC(=O)c3c(F)cccc3F)cc2s1	423% (active)
CCCc1c(C(=O)N/N=C(\C)CCc2ccc(OC)cc2)nnn1-c1nonc1N	3.62% (inactive)
O=C(Nc1ccccn1)C1CCN(S(=O)(=O)c2ccc3c(c2)OCCO3)CC1	-4.76% (inactive)
CC1CC2=C(CC1/C=N/NC(N)=S)C(C)(C)CCC2 (centres undefined)	94.7% (inactive)
Cc1cccc(C)c1NC(=O)C(c1ccccc1)N1CC(=O)Nc2ccccc21 (centres undefined)	8.11% (inactive)
CCCCN(C1CCS(=O)(=O)C1)S(=O)(=O)c1ccc(C(C)C)cc1 (centres undefined)	1.38% (inactive)
Cc1ccc2c(c1)N(CC(=O)N1CCCC(C)C1)C(=O)CO2 (centres undefined)	1.32% (inactive)
CCOc1ccc2nc(N(CCN(C)C)C(=O)c3ccc4ccccc4c3)sc2c1	74.9% (inactive)
COc1ccccc1Nc1nnc(SC(C)C(=O)NC2CC2)s1 (centres undefined)	-11.6% (inactive)
COc1ccc(/C=N/OCc2ccccc2C#N)c(OC)c1	31.4% (inactive)
